The source of these data is PubChem BioAssay (EPA / NIEHS).

As usually defined, the AC50 is the midpoint of the concentration-response curve, whichever way the signal moves.

Records with an inconclusive call do not appear. Activity calls are given as the source filed them. The calls were made as follows, unless noted: active = hit-call score of the fitted dose curve at least 0.9, where 1 is the maximum; inactive = score below 0.9.

Experiment [1] in a line: ATG_Sox_CIS: Attagene CIS-FACTORIAL HepG2 Assay for human SRY-box transcription factor (SOX) (AID 2282960). The conditions noted are these: HepG2 Attagene cis-factorial SOX reporter, mRNA; actives raise or lower the signal. Put shortly: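 Cells were transfected with reporter constructs under cis-regulatory promoters, then exposed to chemicals for 24 h. Reporter transcripts were quantified by fluorescence after RT-PCR and capillary electrophoresis; activity was fitted in both directions against DMSO.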

In experiment [2] the target is Transcription factor Sp1 (Homo sapiens) (UniProt P08047). Briefly: ATG_Sp1_CIS: Attagene CIS-FACTORIAL HepG2 Assay for human Specificity Protein 1 (Sp1) (AID 2282961). The conditions noted are these: HepG2 Sp1 cis-reporter transcription, actives raise or lower the signal. The gist of the method: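 Measures mRNA induction of an Sp1-linked reporter in HepG2 cells 24 h post-dosing. Multiplexed reporters read by RT-PCR and capillary electrophoresis; DMSO serves as negative control and baseline.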

Experiment [3] is described as follows: ATG_SREBP_CIS: Attagene CIS-FACTORIAL HepG2 Assay for human Sterol Regulatory Element Binding (SREBP) (AID 2282962). The conditions noted are these: HepG2 Attagene cis-factorial SREBP reporter, mRNA; actives raise or lower the signal. The gist of the method: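 Readout: fluorescent reporter-transcript peaks resolved by capillary electrophoresis after RT-PCR. Cells were human HepG2 carrying transfected cis-promoter reporter constructs, dosed for 24 h. Gain or loss of signal was fitted against DMSO controls.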

Experiment [4] addresses Signal transducer and activator of transcription 3 (Homo sapiens) (UniProt P40763). Description: ATG_STAT3_CIS: Attagene CIS-FACTORIAL HepG2 Assay for human Signal Transducer and Activator of Transcription 3 (STAT3) (AID 2282963). The conditions noted are these: HepG2, Attagene cis-factorial STAT3 reporter transcription; actives raise or lower the signal. The gist of the method:
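Uses human liver HepG2 transiently carrying cis-regulated reporter transcription units. Following 24 h dosing, reporter mRNA induction was detected by RT-PCR and capillary electrophoresis, analysed bidirectionally versus DMSO.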

The nature of experiment [5]: ATG_TCF_b_cat_CIS: Attagene CIS-FACTORIAL HepG2 Assay for human T-Cell-Factor with beta-catenin (TCF/b-cat) (AID 2282965). The note with it: HepG2 TCF/beta-catenin cis-reporter transcription, actives raise or lower the signal. Put shortly: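 In this cis-format system, transfected HepG2 cells report endogenous transcription factor activity. Readout after 24 h exposure is reporter transcript abundance from RT-PCR and capillary electrophoresis, analysed for gain or loss of signal versus DMSO.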

Experiment [6] is described as follows: ATG_TAL_CIS: Attagene CIS-FACTORIAL HepG2 Assay for human TAL Basal Promoter (AID 2282966).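 Also: background control endpoint measuring basal TAL promoter reporter mRNA not a specific factor.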 The conditions noted are these: HepG2 Attagene cis-factorial TAL promoter reporter; actives raise or lower the signal. Put shortly:
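HepG2, transient MRTU transfection, 24 h compound exposure; RNA → oligo(dT) RT → PCR → 6-FAM primer extension → HpaI digest → CE fluorescence. Bidirectional curve fit vs DMSO. Background-control readout.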

A short description of experiment [7]: ATG_TGFb_CIS: Attagene CIS-FACTORIAL HepG2 Assay for human Transforming Growth Factor (TGF) (AID 2282967). The conditions noted are these: HepG2 Attagene CIS TGFb reporter, mRNA transcription; actives raise or lower the signal. The gist of the method: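 Readout: fluorescently labeled reporter cDNA fragments resolved by capillary electrophoresis after RT-PCR. Transfected HepG2 cells dosed for 24 h; endogenous TF activity at TGFB1-linked cis element; gain or loss fitted relative to DMSO.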

A short description of experiment [8]: ATG_VDRE_CIS: Attagene CIS-FACTORIAL HepG2 Assay for human Vitamin D Receptor Element (VDRE) (AID 2282968). The note with it: HepG2 VDRE cis-reporter transcription, actives raise or lower the signal. The gist of the method: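 Transfected HepG2 reporter cells, chemical treatment 24 h. RNA isolated, cDNA amplified with reporter-specific primers, products analysed by capillary electrophoresis. Endpoint fitted in both directions versus DMSO.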

The target in experiment [9] is Estrogen receptor (Homo sapiens) (UniProt P03372). Briefly: ATG_ERa_TRANS: Attagene TRANS-FACTORIAL HepG2 Assay for human Estrogen Receptor alpha (ERa) (AID 2282970; active = hit-call score of the fitted dose curve at least 0.9, where 1 is the maximum). The conditions noted are these: HepG2 Attagene TRANS ERa GAL4 reporter, mRNA. Put shortly: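 Reporter mRNA induction after 24 hours, detected by fluorescent RT-PCR and capillary electrophoresis, gives the read-out. Cells are HepG2 transiently transfected with GAL4-UAS reporter transcription units responding to chimeric NR-Gal4. Activity is taken as gain of signal over DMSO baseline.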

Experiment [10] deals with X-box-binding protein 1 (Homo sapiens) (UniProt P17861). Description: ATG_Xbp1_CIS: Attagene CIS-FACTORIAL HepG2 Assay for human X-box Binding Protein 1 (XBP1) (AID 2282972). The conditions noted are these: HepG2 XBP1 cis-element reporter, Attagene multiplex; actives raise or lower the signal. The gist of the method:
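Read-out: fluorescent reporter mRNA fragments resolved by capillary electrophoresis after RT-PCR. Human HepG2 liver cells carried transfected cis-promoter reporter units and were exposed to chemicals for 24 hours. Gain or loss of signal fitted relative to DMSO baseline.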

Experiment [11] can be described thus: ATG_M_19_TRANS: Attagene TRANS-FACTORIAL HepG2 Assay for M19 Transcription Factor (Internal Marker) (AID 2282974; active = hit-call score of the fitted dose curve at least 0.9, where 1 is the maximum). The conditions noted are these: HepG2 Attagene TRANS-FACTORIAL M19 internal marker reporter. The gist of the method: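 After transfection of HepG2 with GAL4-UAS-driven reporter constructs, cells are dosed for 24 h. Total RNA is reverse-transcribed, reporter sequences PCR-amplified and labelled, then HpaI-digested and sized by capillary electrophoresis.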

The target of experiment [12] is Oxysterols receptor LXR-alpha (Homo sapiens) (UniProt Q13133). Description: ATG_LXRa_TRANS: Attagene TRANS-FACTORIAL HepG2 Assay for human Liver X Receptor alpha (LXRa) (AID 2282980; active = hit-call score of the fitted dose curve at least 0.9, where 1 is the maximum). The note with it: HepG2 Attagene TRANS reporter, LXRa transactivation. Put shortly: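 Read-out: reporter transcript levels by RT-PCR plus capillary electrophoresis, fluorescence intensity. Transiently transfected HepG2, exogenous NR-GAL4 chimera, GAL4-UAS reporters; 24 h compound exposure. Activity = increase over DMSO negative control.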

The target of experiment [13] is Androgen receptor (Homo sapiens) (UniProt P10275). Description: ATG_AR_TRANS: Attagene TRANS-FACTORIAL HepG2 Assay for human Androgen Receptor (AR) (AID 2282973; active = hit-call score of the fitted dose curve at least 0.9, where 1 is the maximum). The note with it: HepG2 Attagene TRANS-FACTORIAL AR reporter transcription. Put shortly: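 Readout is reporter transcript abundance, quantified by fluorescent RT-PCR products separated on capillary electrophoresis. Human HepG2 liver cells carried transiently transfected NR-Gal4 chimera plus GAL4-UAS reporter constructs and were dosed for 24 h; activity scored upward versus DMSO.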

Experiment [14] has as its target Glucocorticoid receptor (Homo sapiens) (UniProt P04150). Briefly: ATG_GR_TRANS: Attagene TRANS-FACTORIAL HepG2 Assay for human Glucocorticoid Receptor (GR) (AID 2282978; active = hit-call score of the fitted dose curve at least 0.9, where 1 is the maximum;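 also: activators score as hits since higher reporter transcript over DMSO is fitted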). The note with it: HepG2 Attagene TRANS GR reporter, mRNA transcription. Put shortly: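 Multiplexed TRANS reporter system, HepG2; 24 h exposure; RNA → oligo(dT) RT → reporter-specific PCR → 6-FAM primer extension → HpaI cut → CE fluorescence. Gain-of-signal vs DMSO.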

The target in experiment [15] is Nuclear receptor subfamily 1 group I member 3 (Homo sapiens) (UniProt Q14994). Description: ATG_CAR_TRANS: Attagene TRANS-FACTORIAL HepG2 Assay for human Constitutive Androstane Receptor (CAR) (AID 2282969; active = hit-call score of the fitted dose curve at least 0.9, where 1 is the maximum;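 also: activators raise reporter mRNA above DMSO so AC50 marks induction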). The conditions noted are these: HepG2 Attagene TRANS-FACTORIAL CAR reporter. The gist of the method: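 Steps: transient transfection of HepG2 with multiple GAL4-UAS reporter units; 24 h compound incubation; RNA isolation, RT-PCR, 6-FAM primer extension, HpaI digest; capillary electrophoresis. Gain-of-signal relative to DMSO negative control.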

Experiment [16] deals with Steroid hormone receptor ERR1 (Homo sapiens) (UniProt P11474). Description: ATG_ERRa_TRANS: Attagene TRANS-FACTORIAL HepG2 Assay for human Estrogen-Related Receptor alpha (ERRa) (AID 2282971; active = hit-call score of the fitted dose curve at least 0.9, where 1 is the maximum). The note with it: HepG2 Attagene TRANS reporter, ERRa transactivation. The gist of the method:
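Transfected HepG2, 24 h dosing, ERRa-Gal4 chimera driving GAL4-UAS reporter. Readout: reporter mRNA via RT-PCR plus capillary electrophoresis (fluorescence). Positive direction vs DMSO control.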

Experiment [17] addresses Oxysterols receptor LXR-beta (Homo sapiens) (UniProt P55055). Description: ATG_LXRb_TRANS: Attagene TRANS-FACTORIAL HepG2 Assay for human Liver X Receptor beta (LXRb) (AID 2282981; active = hit-call score of the fitted dose curve at least 0.9, where 1 is the maximum). The note with it: HepG2 Attagene TRANS GAL4-LXRb reporter, mRNA. The gist of the method:
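Liver-derived HepG2 cells transfected with Gal4-responsive reporters were dosed for 24 h. Activation was scored as rise in reporter mRNA, by RT-PCR and capillary electrophoresis, above DMSO baseline.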

Experiment [18] concerns the target Bile acid receptor (Homo sapiens) (UniProt Q96RI1). Briefly: ATG_FXR_TRANS: Attagene TRANS-FACTORIAL HepG2 Assay for Farnesoid X Receptor (FXR) (AID 2282979; active = hit-call score of the fitted dose curve at least 0.9, where 1 is the maximum;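 also: hits raise reporter mRNA above DMSO so AC50 marks FXR activation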). The note with it: HepG2 Attagene TRANS FXR-GAL4 reporter transcription. Put shortly:
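Read-out: fluorescent reporter transcripts quantified by capillary electrophoresis after RT-PCR of total RNA. Source cells were HepG2 transiently carrying chimeric NR-GAL4 plus GAL4-UAS reporter units, dosed 24 h. Activity fitted upward relative to DMSO baseline.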

Experiment [19] can be described thus: ATG_GAL4_TRANS: Attagene TRANS-FACTORIAL HepG2 Assay for GAL4 (Internal Marker) (AID 2282976; active = hit-call score of the fitted dose curve at least 0.9, where 1 is the maximum). The conditions noted are these: HepG2 Attagene TRANS GAL4 internal marker reporter. The gist of the method: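 RT-PCR/capillary electrophoresis readout of reporter mRNA. HepG2, transient MRTU transfection (GAL4-UAS reporters), 24 h compound exposure. Background-control endpoint, positive direction vs DMSO baseline.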

Chain of Signal transducer and activator of transcription 3 (Homo sapiens) (P40763 whole entry, looked up): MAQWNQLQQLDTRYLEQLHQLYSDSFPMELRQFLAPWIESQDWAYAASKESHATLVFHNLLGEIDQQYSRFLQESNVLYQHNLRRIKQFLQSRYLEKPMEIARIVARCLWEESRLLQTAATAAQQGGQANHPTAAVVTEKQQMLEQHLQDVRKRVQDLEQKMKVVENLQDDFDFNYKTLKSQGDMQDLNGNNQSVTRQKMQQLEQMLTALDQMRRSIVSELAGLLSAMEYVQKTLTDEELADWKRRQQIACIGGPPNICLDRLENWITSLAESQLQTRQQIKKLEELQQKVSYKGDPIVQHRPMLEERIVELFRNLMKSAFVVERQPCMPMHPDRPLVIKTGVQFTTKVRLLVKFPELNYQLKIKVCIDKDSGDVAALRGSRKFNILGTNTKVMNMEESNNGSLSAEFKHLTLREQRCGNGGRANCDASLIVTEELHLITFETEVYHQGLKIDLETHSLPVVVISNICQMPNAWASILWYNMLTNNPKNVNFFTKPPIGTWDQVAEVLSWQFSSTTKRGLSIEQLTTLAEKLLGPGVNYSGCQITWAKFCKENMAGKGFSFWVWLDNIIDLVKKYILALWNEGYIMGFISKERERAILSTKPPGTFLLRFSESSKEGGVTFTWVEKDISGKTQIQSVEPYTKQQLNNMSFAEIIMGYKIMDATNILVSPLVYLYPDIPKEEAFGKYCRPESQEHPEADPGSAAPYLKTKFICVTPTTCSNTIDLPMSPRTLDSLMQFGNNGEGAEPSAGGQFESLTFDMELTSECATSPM
Chain of Estrogen receptor (Homo sapiens) (P03372 whole entry, looked up, the tested form may be a part): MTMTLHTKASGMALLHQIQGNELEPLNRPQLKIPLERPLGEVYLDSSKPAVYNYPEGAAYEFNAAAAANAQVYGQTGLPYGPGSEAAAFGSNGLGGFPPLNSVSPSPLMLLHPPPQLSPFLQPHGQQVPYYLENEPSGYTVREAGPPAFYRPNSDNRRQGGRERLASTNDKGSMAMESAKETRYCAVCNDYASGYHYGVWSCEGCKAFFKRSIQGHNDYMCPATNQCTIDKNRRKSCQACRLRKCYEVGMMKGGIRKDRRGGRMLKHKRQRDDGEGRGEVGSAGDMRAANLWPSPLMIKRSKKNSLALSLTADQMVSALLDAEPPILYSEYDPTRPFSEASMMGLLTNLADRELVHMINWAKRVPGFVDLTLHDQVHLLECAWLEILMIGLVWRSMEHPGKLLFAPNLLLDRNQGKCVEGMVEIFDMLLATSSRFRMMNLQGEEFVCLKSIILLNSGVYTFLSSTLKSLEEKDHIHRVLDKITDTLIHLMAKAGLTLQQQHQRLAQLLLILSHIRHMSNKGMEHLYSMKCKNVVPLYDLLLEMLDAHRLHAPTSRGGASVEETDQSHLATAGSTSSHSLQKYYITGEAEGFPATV
Chain of Androgen receptor (Homo sapiens) (P10275 whole entry, looked up, the tested form may be a part): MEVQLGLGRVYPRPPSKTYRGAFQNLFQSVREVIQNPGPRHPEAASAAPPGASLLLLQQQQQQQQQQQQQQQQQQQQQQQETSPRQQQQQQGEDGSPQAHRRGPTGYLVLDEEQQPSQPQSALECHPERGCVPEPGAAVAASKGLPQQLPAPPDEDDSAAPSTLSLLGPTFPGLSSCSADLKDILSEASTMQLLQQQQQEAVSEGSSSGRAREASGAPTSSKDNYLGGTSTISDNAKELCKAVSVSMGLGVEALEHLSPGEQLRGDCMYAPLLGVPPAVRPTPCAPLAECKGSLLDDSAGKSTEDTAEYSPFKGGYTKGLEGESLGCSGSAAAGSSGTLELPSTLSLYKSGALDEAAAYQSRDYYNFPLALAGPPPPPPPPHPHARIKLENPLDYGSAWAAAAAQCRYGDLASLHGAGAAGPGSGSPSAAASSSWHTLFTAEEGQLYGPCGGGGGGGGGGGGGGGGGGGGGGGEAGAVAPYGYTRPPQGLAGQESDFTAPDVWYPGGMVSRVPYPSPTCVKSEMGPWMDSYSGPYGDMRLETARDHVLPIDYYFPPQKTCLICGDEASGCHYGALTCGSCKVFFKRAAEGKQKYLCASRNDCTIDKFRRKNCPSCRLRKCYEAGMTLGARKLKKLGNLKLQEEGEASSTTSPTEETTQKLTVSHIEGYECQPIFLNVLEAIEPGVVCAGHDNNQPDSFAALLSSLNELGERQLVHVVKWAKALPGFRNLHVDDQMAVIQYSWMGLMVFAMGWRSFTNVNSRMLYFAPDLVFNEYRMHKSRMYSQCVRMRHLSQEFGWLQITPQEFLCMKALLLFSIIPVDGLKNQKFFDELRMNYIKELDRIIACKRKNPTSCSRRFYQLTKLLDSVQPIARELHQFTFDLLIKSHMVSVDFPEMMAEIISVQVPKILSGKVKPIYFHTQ
Chain of Oxysterols receptor LXR-alpha (Homo sapiens) (Q13133 whole entry, looked up, the tested form may be a part): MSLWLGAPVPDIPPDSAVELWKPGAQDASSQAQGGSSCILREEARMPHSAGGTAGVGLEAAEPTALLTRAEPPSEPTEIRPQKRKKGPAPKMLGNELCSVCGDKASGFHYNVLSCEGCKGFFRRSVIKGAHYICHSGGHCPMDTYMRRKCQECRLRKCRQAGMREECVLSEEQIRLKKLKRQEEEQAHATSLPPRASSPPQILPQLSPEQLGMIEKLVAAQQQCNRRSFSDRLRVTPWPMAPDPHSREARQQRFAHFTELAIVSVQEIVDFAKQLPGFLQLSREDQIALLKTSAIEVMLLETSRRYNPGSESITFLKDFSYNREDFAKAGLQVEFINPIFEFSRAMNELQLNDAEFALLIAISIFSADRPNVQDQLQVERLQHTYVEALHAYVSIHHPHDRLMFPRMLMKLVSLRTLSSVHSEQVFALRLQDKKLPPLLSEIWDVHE
Chain of Steroid hormone receptor ERR1 (Homo sapiens) (P11474 whole entry, looked up, the tested form may be a part): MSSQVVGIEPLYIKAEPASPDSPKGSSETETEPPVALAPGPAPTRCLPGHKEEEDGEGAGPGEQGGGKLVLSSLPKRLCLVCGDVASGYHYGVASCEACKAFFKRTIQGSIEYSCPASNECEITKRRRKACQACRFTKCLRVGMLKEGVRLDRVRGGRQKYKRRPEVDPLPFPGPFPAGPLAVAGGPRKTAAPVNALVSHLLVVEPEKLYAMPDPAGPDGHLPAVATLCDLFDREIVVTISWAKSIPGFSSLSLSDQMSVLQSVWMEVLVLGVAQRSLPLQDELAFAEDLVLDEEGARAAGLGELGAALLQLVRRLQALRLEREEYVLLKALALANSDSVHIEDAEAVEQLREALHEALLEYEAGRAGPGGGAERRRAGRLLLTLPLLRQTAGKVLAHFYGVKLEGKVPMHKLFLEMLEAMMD
Chain of Transcription factor Sp1 (Homo sapiens) (P08047 whole entry, looked up): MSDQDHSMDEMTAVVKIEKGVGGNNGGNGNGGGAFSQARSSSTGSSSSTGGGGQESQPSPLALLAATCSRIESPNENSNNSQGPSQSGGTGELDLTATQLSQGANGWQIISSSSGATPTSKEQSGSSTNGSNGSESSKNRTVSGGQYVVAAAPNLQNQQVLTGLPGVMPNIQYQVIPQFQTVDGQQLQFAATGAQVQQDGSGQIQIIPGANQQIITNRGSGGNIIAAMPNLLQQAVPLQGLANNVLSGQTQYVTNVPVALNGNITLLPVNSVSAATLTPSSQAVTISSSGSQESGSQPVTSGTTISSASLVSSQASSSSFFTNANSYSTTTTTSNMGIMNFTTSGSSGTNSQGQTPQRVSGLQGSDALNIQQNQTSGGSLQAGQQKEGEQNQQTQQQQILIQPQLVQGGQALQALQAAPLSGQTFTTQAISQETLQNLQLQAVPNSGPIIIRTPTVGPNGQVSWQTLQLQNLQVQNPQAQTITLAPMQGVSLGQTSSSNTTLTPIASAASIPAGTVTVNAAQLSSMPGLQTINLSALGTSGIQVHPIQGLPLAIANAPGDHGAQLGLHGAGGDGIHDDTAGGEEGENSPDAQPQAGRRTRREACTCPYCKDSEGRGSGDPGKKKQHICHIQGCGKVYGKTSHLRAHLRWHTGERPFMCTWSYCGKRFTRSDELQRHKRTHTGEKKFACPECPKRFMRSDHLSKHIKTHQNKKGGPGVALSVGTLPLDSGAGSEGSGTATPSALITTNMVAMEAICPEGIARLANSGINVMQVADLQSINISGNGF
Chain of X-box-binding protein 1 (Homo sapiens) (P17861 whole entry, looked up, the tested form may be a part): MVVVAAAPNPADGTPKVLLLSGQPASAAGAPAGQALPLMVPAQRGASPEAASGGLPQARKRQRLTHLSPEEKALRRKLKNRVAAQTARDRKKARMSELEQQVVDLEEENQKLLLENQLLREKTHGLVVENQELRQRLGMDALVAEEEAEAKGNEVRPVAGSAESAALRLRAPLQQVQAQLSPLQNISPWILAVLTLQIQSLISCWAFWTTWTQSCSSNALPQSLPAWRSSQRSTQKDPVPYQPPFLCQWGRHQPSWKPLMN
Chain of Nuclear receptor subfamily 1 group I member 3 (Homo sapiens) (Q14994 whole entry, looked up, the tested form may be a part): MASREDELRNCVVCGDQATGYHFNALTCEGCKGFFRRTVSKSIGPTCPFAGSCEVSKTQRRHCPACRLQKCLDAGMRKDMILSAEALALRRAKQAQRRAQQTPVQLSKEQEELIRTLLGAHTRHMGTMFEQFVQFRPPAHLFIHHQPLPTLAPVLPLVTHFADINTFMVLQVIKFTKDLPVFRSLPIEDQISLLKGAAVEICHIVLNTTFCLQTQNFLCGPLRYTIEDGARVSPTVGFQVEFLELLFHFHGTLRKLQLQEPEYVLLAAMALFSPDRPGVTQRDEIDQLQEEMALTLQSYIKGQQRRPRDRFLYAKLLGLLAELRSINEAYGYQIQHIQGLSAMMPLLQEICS
Chain of Oxysterols receptor LXR-beta (Homo sapiens) (P55055 whole entry, looked up, the tested form may be a part): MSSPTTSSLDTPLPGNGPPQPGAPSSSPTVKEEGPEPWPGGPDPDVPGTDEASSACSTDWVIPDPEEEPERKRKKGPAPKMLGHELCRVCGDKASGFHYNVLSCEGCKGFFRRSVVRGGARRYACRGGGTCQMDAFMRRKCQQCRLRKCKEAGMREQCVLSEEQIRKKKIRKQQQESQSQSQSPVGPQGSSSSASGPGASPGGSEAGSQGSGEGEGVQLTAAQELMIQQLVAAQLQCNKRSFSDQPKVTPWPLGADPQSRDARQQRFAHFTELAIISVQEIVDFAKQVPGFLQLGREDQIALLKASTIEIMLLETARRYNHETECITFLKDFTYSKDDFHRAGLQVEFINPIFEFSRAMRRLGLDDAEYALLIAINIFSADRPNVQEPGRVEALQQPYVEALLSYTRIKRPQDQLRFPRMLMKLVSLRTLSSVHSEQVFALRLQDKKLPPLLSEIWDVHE

Take `C(=NC1CCCCC1)=NC1CCCCC1`: the call in experiment [1], in experiment [2], in experiment [4], in [5], in experiment [6] and in [7] was inactive. Besides, the compound was classed as inactive in experiment [9], in [11] and in experiment [12]. For the same compound, the AC50 was 17.2 µM (active) in experiment [3], 3.69 µM (active) in [8] and 1.97 µM (active) in [10].

Turning to `O=CC=O`, the compound was called inactive in experiment [1], in experiment [2], in [3], in experiment [4], in [5] and in [6]. The result in experiment [7], in [9], in [10], in experiment [13] and in [14] was inactive.

For `COP(=O)(OC)OC`, the compound was classed as inactive in experiment [1], in [2], in [3], in experiment [4], in experiment [5] and in experiment [6]. The compound was called inactive in experiment [7], in experiment [8], in experiment [15], in experiment [9], in experiment [16] and in experiment [10]. Also, the call in [13], in experiment [12] and in experiment [17] was inactive.

Regarding `O=C(c1ccccc1)C(Cl)Cl`, the AC50 in [1] was 25.7 µM (active); in experiment [2] it was 25.2 µM (active); in experiment [3], 26.4 µM (active); in experiment [5], 25 µM (active); in experiment [8] it was 7.69 µM (active); in [10], 25.1 µM (active). For the same compound, the compound was classed as inactive in experiment [4], in experiment [6], in experiment [7], in experiment [9], in experiment [16] and in experiment [13]. Further, the outcome in experiment [11], in [18] and in experiment [17] was inactive.

On to `c1ccc(N=NNc2ccccc2)cc1`, for which the concentration at half-maximal activity (AC50) in experiment [1] was 145 µM (active); in experiment [2], 153 µM (active); in [3] it was 136 µM (active); in experiment [8], 28.4 µM (active); in experiment [10] it was 108 µM (active). Further, the compound was classed as inactive in [4], in experiment [5], in [6], in [7], in experiment [15] and in experiment [16]. Moreover, in experiment [12], the compound was called inactive.

For `C=CC(=O)OCCCCCC(C)C`, the compound was called inactive in experiment [1], in experiment [2], in experiment [3], in [4], in [5] and in experiment [6]. In addition, the compound was called inactive in [7], in [8], in experiment [10], in [13], in [11] and in experiment [19]. In addition, the outcome in experiment [18] was inactive.
